# Measured values as given in the supplement of paper PMC6555819.
# Tests used:
# Experiment in all cases: PBM binding z-score (relative to random genomic background probes); higher = stronger binding; sequences stand for … in GC…GCGATTGACAGCGTAGAATGAAGG
# [1] = test system: FXR:RXRa (NR concentration 270 nM, RXRa partner concentration 90 nM)
# Outline: (§1)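 Custom Agilent 4×180K protein-binding microarrays carried double-stranded probes. Their 34-nt variable regions held direct-repeat seeds, single-nucleotide variants, half-site ablations and random human genomic background sequences. Arrays were incubated 1 h with ligand-free nuclear receptor dimers in PBS pH 7.4, 2% milk, 0.02% Triton X-100, 1 mM DTT, 0.2 mg/mL BSA and 0.4 mg/ml salmon testes DNA. Antibodies against each partner (one per run) detected binding, and scanned fluorescence was regression-normalized. Binding z-scores use random background probes as reference.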
# [2] = test system: LXRa:RXRa (NR concentration 270 nM, RXRa partner concentration 90 nM)
# Outline: as §1
# [3] = test system: LXRa homodimer (NR concentration 270 nM)
# Outline: as §1
# [4] = test system: LXRb:RXRa (NR concentration 270 nM, RXRa partner concentration 90 nM)
# Outline: as §1
# [5] = test system: LXRb homodimer (NR concentration 270 nM)
# Outline: as §1
# [6] = test system: PPARa:RXRa (NR concentration 270 nM, RXRa partner concentration 90 nM)
# Outline: as §1
# [7] = test system: PPARg:RXRa (NR concentration 180 nM, RXRa partner concentration 90 nM)
# Outline: as §1
# [8] = test system: PPARg:RXRa 270nM:90nM, anti-RXR (NR concentration 270 nM, RXRa partner concentration 90 nM)
# Outline: as §1
# [9] = test system: PPARg:RXRa 30nM:10nM, anti-RXR (NR concentration 30 nM, RXRa partner concentration 10 nM)
# Outline: as §1
# [10] = test system: PPARg:RXRa 90nM:30nM, anti-RXR (NR concentration 90 nM, RXRa partner concentration 30 nM)
# Outline: as §1
# [11] = test system: PPARg:RXRa DBDmut IVT, anti-RXR (DBD mutation: RXRa K156A/R161A, NR concentration 270 nM, RXRa partner concentration 90 nM)
# Outline: as §1
# [12] = test system: PPARg:RXRa IVT, anti-PPARg (NR concentration 270 nM, RXRa partner concentration 90 nM)
# Outline: as §1
# [13] = test system: PPARg DBDmut:RXRa IVT, anti-PPARg (DBD mutation: PPARg1 K132A/R137A, NR concentration 270 nM, RXRa partner concentration 90 nM)
# Outline: as §1
# [14] = test system: PPARg DBDmut IVT, anti-PPARg (DBD mutation: PPARg1 K132A/R137A, NR concentration 270 nM)
# Outline: as §1
# [15] = test system: PPARg homodimer (NR concentration 180 nM)
# Outline: as §1
# [16] = test system: PXR:RXRa (NR concentration 270 nM, RXRa partner concentration 90 nM)
# Outline: as §1
# [17] = test system: PXR homodimer (NR concentration 270 nM)
# Outline: as §1
# [18] = test system: RARa:RXR (NR concentration 270 nM, RXRa partner concentration 90 nM)
# Outline: as §1
# [19] = test system: RARa homodimer (NR concentration 270 nM)
# Outline: as §1
# [20] = test system: RARb:RXRa (NR concentration 270 nM, RXRa partner concentration 90 nM)
# Outline: as §1
Sequence,PBM binding z-score [1],PBM binding z-score [2],PBM binding z-score [3],PBM binding z-score [4],PBM binding z-score [5],PBM binding z-score [6],PBM binding z-score [7],PBM binding z-score [8],PBM binding z-score [9],PBM binding z-score [10],PBM binding z-score [11],PBM binding z-score [12],PBM binding z-score [13],PBM binding z-score [14],PBM binding z-score [15],PBM binding z-score [16],PBM binding z-score [17],PBM binding z-score [18],PBM binding z-score [19],PBM binding z-score [20]
CCTAGCAGGCTAATCTGGGTCACTCAAGGCTTGA,0.577,3.74,0.0725,1.2,-0.635,3.14,2.13,2.31,0.292,1.49,4.46,5.23,0.678,0.0667,0.493,0.328,-0.671,1.34,-0.634,1.07
AGAATGAGGTTATTAAGATCAGCGAATTGCGGTC,1.3,1.23,0.0436,1.11,-0.0862,2.49,1.47,1.85,0.288,1.29,3.16,2.5,0.614,0.292,0.609,1,0.607,1.22,0.18,1.27
CCTACAGGGCCATCAGGTCATTGATATCAACGTT,1.88,1.31,0.875,1.51,-0.272,2,0.835,1.04,0.253,0.77,0.49,1.32,-0.452,-0.51,1.27,1.71,0.581,1.89,0.0859,2.38
TCTTGTAGATCGACAGGAGGTTAAGAAAGATCGA,-0.239,0.869,-0.338,0.656,-0.423,0.999,-0.276,1.14,2.24,1.55,0.885,0.145,0.496,0.679,-0.189,0.501,-0.189,0.459,-0.333,0.401
CGTCCAAGCTCAGAGAGGTCAGTGAATGCCGAGT,1.33,1.41,0.781,1.52,-0.498,2.19,-0.188,0.558,-0.581,-0.0568,0.269,0.153,-0.648,-1.03,2.06,2.96,0.893,2.85,0.843,2.82
CAAACTAGGTCACGAAAGGTTAAAGTCGAATGAC,5.89,7.18,3.46,5.5,0.758,6.04,9.67,7.92,5.98,8.04,8.39,9.07,2.59,1.97,3.32,5.8,0.579,5.4,1.18,5.01
